Drawing on PubChem BioAssay (NCI), this text covers growth for 14 molecules.

Some test systems named below: RPMI-8226 leukemia; OVCAR-8 ovarian; OVCAR-5 ovarian; OVCAR-4 ovarian; SK-OV-3 ovarian; IGROV1 ovarian; OVCAR-3 ovarian; HS 578T breast; NCI/ADR-RES ovarian; T-47D breast.
Common to all, as to assay: NCI-60 one-dose screen, 48 h (100 = growth as untreated, 0 = no growth, -100 = all killed)
Common to all, as to conditions: 10 µM

Each structure is given as a SMILES string. The panel holds about 83,000 compounds, 20% with a hit somewhere; the sample as a whole holds those more often.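 The endpoint reported here, percent growth, reads 100 for growth as untreated, 0 for no net growth and -100 for all cells dead.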 Values without a mark were called inactive. Activity calls are given as the source filed them. The calls were made as follows: active = growth percent below 10; inactive = the rest.

On to `Cc1cc(C)c(CCc2cc(C)c(C)cc2C)cc1C`, for which the growth is 102% with RPMI-8226 leukemia; 102% with OVCAR-8 ovarian; 103% in the assay on OVCAR-5 ovarian; 92.9% with OVCAR-4 ovarian; 114% with SK-OV-3 ovarian; 111% in the assay with IGROV1 ovarian. For the same molecule, the growth is 114% in the assay on OVCAR-3 ovarian, 108% with HS 578T breast, 107% in the assay on NCI/ADR-RES ovarian and 114% in the assay on T-47D breast.

Take `N#Cc1ncc(-c2cc(F)c(F)c(F)c2)c(NC2CCCCCC2)n1`: the growth with RPMI-8226 leukemia is 81.1%; in the assay on OVCAR-8 ovarian it was 96.2%; in the assay with OVCAR-5 ovarian, 104%; with OVCAR-4 ovarian it was 77.8%; with SK-OV-3 ovarian, 88.3%; in the assay with IGROV1 ovarian it was 93.5%. Also, the growth in the assay with OVCAR-3 ovarian is 100%; in the assay with HS 578T breast, 73.3%; in the assay with NCI/ADR-RES ovarian, 95.3%; with T-47D breast, 72.6%.

With `O=C(N/N=C/c1cc2ccccc2c2ccccc12)c1cc(O)c(O)c(O)c1`, the growth was 78.8% in the assay with RPMI-8226 leukemia; 48.5% in the assay with OVCAR-8 ovarian; 90.4% in the assay with OVCAR-5 ovarian; 26.4% in the assay with OVCAR-4 ovarian; 78.8% in the assay on SK-OV-3 ovarian; 58.7% in the assay on IGROV1 ovarian. Also, the growth in the assay with OVCAR-3 ovarian was 58%; with HS 578T breast, 75.4%; in the assay on NCI/ADR-RES ovarian, 81.4%; with T-47D breast it was 2.62% (active).

In the case of `CC/C(=C(/c1ccc(OCCN(C)C)cc1)c1ccc(OC(=O)CCCCCCCCC(=O)c2c(C)[nH]c(/C=C3\N=C(c4ccc[nH]4)C=C3OC)c2C)cc1)c1ccccc1`, the growth with RPMI-8226 leukemia is 48.4%; in the assay with OVCAR-8 ovarian, 86.8%; in the assay on OVCAR-5 ovarian, 103%; with OVCAR-4 ovarian, 61.6%; in the assay on SK-OV-3 ovarian, 80.7%; with IGROV1 ovarian, 90.3%. The growth with OVCAR-3 ovarian is 89.6%; in the assay on HS 578T breast, 58.3%; in the assay with NCI/ADR-RES ovarian it was 91.8%; in the assay with T-47D breast it was 48.3%.

Regarding `CN(C)C=Nc1cc(Cl)ccc1Cl`, the growth in the assay with RPMI-8226 leukemia is 98.9%; in the assay on OVCAR-8 ovarian, 114%; in the assay with OVCAR-5 ovarian, 104%; in the assay on OVCAR-4 ovarian it was 99.9%; in the assay with SK-OV-3 ovarian it was 110%; in the assay with IGROV1 ovarian it was 118%. The growth with OVCAR-3 ovarian is 113%; in the assay with HS 578T breast, 117%; with NCI/ADR-RES ovarian, 107%; in the assay with T-47D breast it was 108%.

Take `CCCCCCN(CCCCCC)CC(O)c1ccc2c3c(cccc13)CC2` (stereo not given): the growth is 27.5% in the assay with RPMI-8226 leukemia; 68.4% in the assay on OVCAR-8 ovarian; 48.9% in the assay with OVCAR-5 ovarian; 72.4% in the assay on OVCAR-4 ovarian; 69.9% with SK-OV-3 ovarian; 39.4% in the assay on IGROV1 ovarian. Further, the growth was 80.6% with OVCAR-3 ovarian, 69.1% in the assay on HS 578T breast, 56.5% in the assay on NCI/ADR-RES ovarian and 30.2% in the assay on T-47D breast.

For the molecule `O=C(Nc1ccncc1)C(=O)c1cn(S(=O)(=O)c2cccc3ccccc23)c2ccccc12`, the growth was 43.1% with RPMI-8226 leukemia; 92.4% in the assay on OVCAR-8 ovarian; 102% in the assay with OVCAR-5 ovarian; 79.6% with OVCAR-4 ovarian; 87.9% with SK-OV-3 ovarian; 73.8% in the assay on IGROV1 ovarian. Moreover, the growth is 88.2% in the assay with OVCAR-3 ovarian, 100% in the assay with HS 578T breast, 78.4% in the assay with NCI/ADR-RES ovarian and 70.9% with T-47D breast.

Turning to `COc1ccc(Nc2nc3ccc(NC(=O)NC4CCCCC4)cc3[nH]c2=O)cc1`, the growth in the assay on RPMI-8226 leukemia was 66.2%; in the assay on OVCAR-8 ovarian it was 91.4%; with OVCAR-5 ovarian, 104%; with OVCAR-4 ovarian it was 113%; with SK-OV-3 ovarian, 96.1%; in the assay on IGROV1 ovarian, 94.1%. Moreover, the growth in the assay on OVCAR-3 ovarian was 112%; with HS 578T breast, 69.6%; in the assay with NCI/ADR-RES ovarian it was 103%; in the assay with T-47D breast, 92.8%.

On to `CC(C)=CCc1cc(O)cc2c1OC(C=C(C)C)C1=C2C(=O)C2=C(NCCS2(=O)=O)C1=O` (stereo not given), for which the growth with RPMI-8226 leukemia is 63.9%; in the assay on OVCAR-8 ovarian, 3.18% (active); in the assay on OVCAR-5 ovarian, 41.3%; in the assay with OVCAR-4 ovarian, 1.98% (active); with SK-OV-3 ovarian, 4.28% (active); in the assay with IGROV1 ovarian, -22.3% (active). The growth in the assay on OVCAR-3 ovarian is -9.92% (active); in the assay on HS 578T breast, 11.2%; with NCI/ADR-RES ovarian, 87.7%; in the assay with T-47D breast, -10% (active).

For `Cc1cccc(NC2=C(C#N)C(=O)NC3(CCCC3)S2)c1`, the growth in the assay with RPMI-8226 leukemia was 90%; in the assay with OVCAR-8 ovarian it was 100%; in the assay with OVCAR-5 ovarian, 103%; in the assay with OVCAR-4 ovarian it was 103%; with SK-OV-3 ovarian, 103%; with IGROV1 ovarian, 168%. Further, the growth in the assay with OVCAR-3 ovarian was 116%; with HS 578T breast, 103%; in the assay with NCI/ADR-RES ovarian it was 100%; with T-47D breast, 102%.

For `Cc1ccc(C(=O)N2C/C(=C/c3ccc(F)cc3)C(=O)/C(=C/c3ccc(F)cc3)C2)cc1`, the growth in the assay on RPMI-8226 leukemia is -18% (active); with OVCAR-8 ovarian, 91.4%; in the assay with OVCAR-5 ovarian it was 110%; with OVCAR-4 ovarian it was 87.7%; in the assay with SK-OV-3 ovarian, 92.5%; in the assay with IGROV1 ovarian, 102%. Moreover, the growth in the assay on OVCAR-3 ovarian was 101%; in the assay with HS 578T breast, 107%; in the assay with NCI/ADR-RES ovarian, 82%; in the assay on T-47D breast it was 81.9%.

`Clc1ccc(-c2cn(-c3ccccc3)c(-c3ccccc3)n2)c(Cl)c1`: the growth in the assay on RPMI-8226 leukemia was 16%; with OVCAR-8 ovarian, 9.55% (active); with OVCAR-5 ovarian, 16.4%; in the assay on OVCAR-4 ovarian, -100% (active); in the assay with SK-OV-3 ovarian, 25.1%; in the assay on IGROV1 ovarian, -26.3% (active). Also, the growth in the assay on OVCAR-3 ovarian is -84% (active); in the assay with HS 578T breast it was -20.3% (active); in the assay on NCI/ADR-RES ovarian it was 13.6%; in the assay on T-47D breast, -17.6% (active).

For the molecule `O=C(C[P+](c1ccccc1)(c1ccccc1)c1ccccc1)C[P+](c1ccccc1)(c1ccccc1)c1ccccc1`, the growth is -40.6% (active) in the assay with RPMI-8226 leukemia; -42.1% (active) with OVCAR-8 ovarian; -94.9% (active) with OVCAR-5 ovarian; -55.8% (active) in the assay on OVCAR-4 ovarian; -3.83% (active) with SK-OV-3 ovarian; -69.3% (active) in the assay on IGROV1 ovarian. The growth in the assay with OVCAR-3 ovarian is -92.9% (active); in the assay on HS 578T breast, -5.42% (active); in the assay with NCI/ADR-RES ovarian it was 1.56% (active); in the assay on T-47D breast, -45.2% (active).

Turning to `COc1ccc(-c2nc(-c3nc4cc(Cl)c(Cl)cc4[nH]3)c3ccccn23)cc1`, the growth was 49.9% in the assay with RPMI-8226 leukemia; 31.6% with OVCAR-8 ovarian; 91.6% with OVCAR-5 ovarian; -34.2% (active) in the assay on OVCAR-4 ovarian; -25.1% (active) in the assay on SK-OV-3 ovarian; 75.9% in the assay on IGROV1 ovarian. For the same molecule, the growth is 39% in the assay on OVCAR-3 ovarian, 12.9% in the assay on HS 578T breast, 51.4% in the assay on NCI/ADR-RES ovarian and 66.5% in the assay with T-47D breast.
